Out of some 420,000 compounds screened, about 64,000 (15%) were called active. Roughly 27% stayed inconclusive and do not appear here. These entries were drawn from the full list. Unmarked numbers belong to inactive results. Calls come from the whole dose curve; as a rule, active = well fitted inhibition curve with a large enough effect; inconclusive = small, poorly fitted or top-dose-only effect; inactive = flat fitted curve, though single readings scatter.
Test: qHTS for Inhibitors of human tyrosyl-DNA phosphodiesterase 1 (TDP1): qHTS in cells in absence of CPT; note: nearly all actives have a fitted effect of over 55% in size
Conditions: DT40 Tdp1-/- hTDP1 cells, no CPT, ATP luminescence, 48 h; activity change, negative = growth inhibition: at 46.2 µM (top of the series)
How it was run: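 Stably hTDP1-transfected Tdp1-null chicken DT40 cells were treated with library compounds minus camptothecin and grown for at least 48 hr at 37 °C, after which cellular ATP was quantified by luminescence.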
% is set by controls: 0 for no effect and ±100 for the full control effect; potency is the fitted concentration of half-maximal effect.

Compound	activity change, negative = growth inhibition	Potency
CCOc1ccccc1NC(=O)NC1CCCCCCC1	7.99%	–
Cc1ccc(CNC(=O)Cc2cn(C)c3ccccc23)cc1	-10.4%	–
CCOC(=O)CSc1nnc(-c2ccco2)n1C	2.37%	–
CCOc1ccc(N/C=C/C(=O)c2cc(OC)c(OC)c(OC)c2)cc1	–	6.51 µM (active)
Oc1cccc(/C=N/Nc2ccc(Cl)nn2)c1O	–	0.13 µM (active)
COCCOC(=O)C1=C(C)Nc2nc(C)nn2C1c1ccccc1 (stereo unspecified)	-3.63%	–
CC(=O)c1ccc(NC(=O)N[C@@H](Cc2ccccc2)C(=O)O)cc1	-2.61%	–
O=C(CCn1c(=O)c2sccc2n(Cc2ccc(F)cc2)c1=O)NCc1ccc2c(c1)OCO2	-25.3%	–
COc1ccc(-c2cc(C(F)(F)F)n3nc(C(=O)N4CCOCC4)c(Cl)c3n2)cc1	–	29.1 µM (active)
CCCCNC(=O)CCn1nc(-c2ccc(Cl)cc2)ccc1=O	-2.25%	–
Cc1ccc2oc(=O)c3cnn(CC(=O)N4CCCCCC4)c3c2c1	-15.1%	–
COc1ccc(NC(=O)NC2CC3CCCC(C2)N3Cc2ccccc2)cc1 (stereo unspecified)	-11.4%	–
O=C(COc1ccc(S(=O)(=O)N2CCCCC2)cc1)NCc1ccccn1	-9.77%	–
CC(=O)c1ccc(NC(=O)C2CCN(S(=O)(=O)c3c(C)noc3/C=C/c3ccc(C)cc3)CC2)cc1	-14.2%	–
C=CC(COCc1ccccc1)N(CC(=O)OC)S(=O)(=O)c1cc(Br)ccc1OC (stereo unspecified)	–	25.9 µM (active)
Cc1ccc2nc(N3C(=O)C(O)=C(C(=O)c4ccco4)C3c3cccc(O)c3)sc2c1 (stereo unspecified)	–	inactive
CN1CCN(CC#CCC2(O)c3ccccc3-c3ccccc32)CC1	-7.87%	–
CCc1c(C)nc(N)n2c(SCC(=O)NC3CCCCC3)nnc12	-6.99%	–
CCNc1ncc2nc(CCc3ccccc3)c(=O)n(-c3ccc(OC)cc3)c2n1	-21.2%	–
COc1ccc(CNc2nc3c(c(=O)[nH]c(=O)n3C)n2Cc2ccccc2)cc1	5.15%	–
O=C(NCCCN1CCOCC1)c1ccc([N+](=O)[O-])cc1[N+](=O)[O-]	-13.5%	–
O=C(Nc1ccc(N2CCOCC2)nc1)c1c(F)cccc1F	-8.61%	–
CC1CN(C(=O)CCC(=O)NCc2cccnc2)c2ccccc2O1 (stereo unspecified)	-9.83%	–
CSc1nccc(NC(=O)c2ccc(C(C)(C)C)cc2)n1	–	7.31 µM (active)
CCCOc1ccc(F)cc1-c1cc(C(=O)Nc2ccc(F)c(Cl)c2)[nH]n1	–	16.4 µM (active)
COc1ccc(Cl)cc1NC(=O)CCN1CCOCC1	-5.12%	–

Compound	activity change, negative = growth inhibition	Potency
Nc1nc(SCCOc2ccccc2)n[nH]1	-7.09%	–
COc1ccc(/C=C/c2ccnc3ccccc23)cc1OC	–	12.6 µM (active)
O=C(CSc1nnc2ccccn12)c1ccccc1	-9.28%	–
O=C1OC(Cc2ccccc2)C(c2ccccc2)C1=O (stereo unspecified)	-11.7%	–
Cc1c(Cl)cccc1NC(=O)CCC(=O)N/N=C/c1ccco1	15.7%	–
CN1CCN(C(=O)/C(=C\c2ccc3c(c2)OCO3)NC(=O)c2cccs2)CC1	-3.25%	–
CC(=O)N1CCN(c2cccc(C)c2C)CC1	-2.67%	–
O=C(COc1nsnc1N1CCOCC1)Nc1ccccc1Cl	1.23%	–
CC(=O)c1cccc(NC(=O)C2CCCN(S(=O)(=O)c3cccc4nonc34)C2)c1 (stereo unspecified)	-27.5%	–
CCN(CC(=O)NCc1cccs1)C(=O)/C=C/c1ccc(C)cc1	1.01%	–
CN(C)c1ccc(C2N(C)C(=O)c3ccccc3N2C)cc1 (stereo unspecified)	-15%	–
COC(=O)CN1C(=O)C(O)=C(C(C)=O)C1c1ccc([N+](=O)[O-])cc1 (stereo unspecified)	-5.52%	–
Nc1nonc1-n1nnc(C(=O)N/N=C\c2ccncc2)c1CN1CCCCC1	-5.18%	–
CCSc1nnc(NC(=O)c2cc(=O)c3cc(C)c(C)cc3o2)s1	-14.3%	–
COc1ccc(Cc2nc3ccc(C(=O)NCc4ccccc4Cl)cc3o2)cc1	–	16.4 µM (active)
CCOc1ccc(N(CC)S(=O)(=O)N2CCCC(C(=O)Nc3ccc(C(C)=O)cc3)C2)cc1 (stereo unspecified)	–	23.1 µM (active)
CC1CC(C)CN(C(=O)CCNC(=O)Cn2cnc3ccccc3c2=O)C1 (stereo unspecified)	-6.93%	–
Cn1c(=O)c2c(-c3ccccc3Br)n(Cc3ccccc3)cc2n(C)c1=O	–	18.4 µM (active)
CCn1c(CC(=O)Nc2ccccc2)nnc1SCC(=O)N1CCOCC1	-8.98%	–
CCOC1=C2CN(S(=O)(=O)c3ccc(C)cc3)[C@H](c3cccs3)C[C@H]2[C@H]2C(=O)N(c3ccccc3)C(=O)[C@H]2C1	-26.4%	–
COc1ccc(NC(=O)CN(C)S(=O)(=O)c2ccccc2)cc1OC	-13.2%	–
O=C(Nc1nnc(CCOCCOCCc2nnc(NC(=O)c3ccco3)s2)s1)c1ccco1	-5.18%	–
COc1cccc(CNC(=O)CCC2CCCN(C(=O)c3ccc(F)c(Cl)c3)C2)c1 (stereo unspecified)	–	18.4 µM (active)
CCc1ccc(OCC(=O)OCC(=O)c2c(N)n(C)c(=O)n(C)c2=O)cc1	5.34%	–
O=C(Nc1ccc(F)cc1)c1cccnc1N1CCOCC1	2.7%	–

From PubChem BioAssay AID686978 (National Center for Advancing Translational Sciences (NCATS), 2013)
